Common to all, as to test: bioluminescence (viable cell) signal fold change after vs before treatment, normalised to DMSO (ratio); higher = more tumour cell growth / less inhibition
Conditions in all cases: 10 µM; treatment time 6 days

In assay [1] the test system is LEGO organoid PTCC (PTEN-/-; TP53-/-; CDKN2A-/-; CDKN2B-/-). How it is done:
(§1)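 Luc2-labelled iPSC-derived glioblastoma-like organoids (LEGOs, genotypes PT = PTEN-/-;TP53-/-, PTCC = plus CDKN2A/B-/-, PTN = plus NF1-/-) were treated with 10 uM drug for 6 days (applied every other day) at 37 C. Bioluminescence imaging was done before treatment and 2 days after the last dose. BLI signals were normalised to the DMSO control on the same day and then to the pre-treatment signal (N=3).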

The subject of assay [2] is LEGO organoid PTN (PTEN-/-; TP53-/-; NF1-/-). The method, then:
as §1

For assay [3], the system named is LEGO organoid PT (PTEN-/-; TP53-/-). The method, then: as §1

Take `C#Cc1cccc(Nc2ncnc3cc(OCCOC)c(OCCOC)cc23)c1` [Erlotinib]: the bioluminescence in assay [1] is 4.27; in assay [2] it was 1.82.

Take `Cc1cc(C)cc(OCC2CNC(=O)O2)c1` (stereo not drawn) [Metaxalone]: the results for the bioluminescence in assay [1] and in assay [2] were 1.35 and 1.62, respectively.

As to `CCOC(=O)N1CC\C(CC1)=C1\c2ccc(Cl)cc2CCc2cccnc12` [Loratadine], the values for the bioluminescence in assay [3], in assay [1] and in assay [2] were 0.684, 1.05 and 1.36, respectively.

Consider `CC1(C)S[C@@H]2[C@H](NC(=O)[C@H](N)c3ccc(O)cc3)C(=O)N2[C@H]1C(=O)O.O.O.O` [Amoxicillin trihydrate], for which the bioluminescence was 1.03 in assay [3], 2.36 in assay [1] and 0.841 in assay [2].

With `CCN(CC)C(=O)[C@@]1(c2ccccc2)C[C@H]1CN.Cl` [Milnacipran ((1S-cis) hydrochloride)], the bioluminescence stood at 2.09 in assay [1] and 0.808 in assay [2].

Regarding `C[C@@H]1COCCN1c1cc(C2([S@](C)(=N)=O)CC2)nc(-c2ccnc3[nH]ccc23)n1` [Ceralasertib], the bioluminescence worked out at 0.917 in assay [3], 1.4 in assay [1] and 0.823 in assay [2].

On to `COc1cc2c(cc1OC)C(=O)C(CC1CCN(Cc3ccccc3)CC1)C2.Cl` (stereo not drawn) [Donepezil HCl], for which the bioluminescence in assay [3] came out at 0.543; in assay [1] it was 0.812; in assay [2], 0.746.

Regarding `O=C(O)c1cccnc1` [Niacin], the bioluminescence in assay [1] stood at 2.03; in assay [2], 1.59.

For `Cl.NCC(=O)CCC(=O)O` [5-Aminolevulinic acid hydrochloride], the values for the bioluminescence in assay [3], in assay [1] and in assay [2] were 1.09, 2.27 and 1.19, respectively.

Consider `COc1ccc([C@@H]2CC(=O)c3c(O)cc(O[C@@H]4O[C@H](CO[C@@H]5O[C@@H](C)[C@H](O)[C@@H](O)[C@H]5O)[C@@H](O)[C@H](O)[C@H]4O)cc3O2)cc1O` [Hesperidin], for which the results for the bioluminescence in assay [3], in assay [1] and in assay [2] were 1.16, 0.805 and 1.75, respectively.

With `CN(Cc1cnc2nc(N)nc(N)c2n1)c1ccc(C(=O)N[C@@H](CCC(=O)O)C(=O)O)cc1` [Methotrexate], the bioluminescence came to 1.94 in assay [3], 1.34 in assay [1] and 0.813 in assay [2].

Turning to `CC(C)(C)c1cc(C(C)(C)C)c(NC(=O)c2c[nH]c3ccccc3c2=O)cc1O` [Ivacaftor], the values for the bioluminescence in assay [3], in assay [1] and in assay [2] were 0.378, 0.191 and 0.603, respectively.

Turning to `CO[C@H]1/C=C/O[C@@]2(C)Oc3c(C)c(O)c4c(O)c(c(/C=N/N5CCN(C)CC5)c(O)c4c3C2=O)NC(=O)/C(C)=C\C=C\[C@H](C)[C@H](O)[C@@H](C)[C@@H](O)[C@@H](C)[C@H](OC(C)=O)[C@@H]1C` [Rifampicin], the bioluminescence in assay [3] was found to be 3.6; in assay [1] it was 0.603; in assay [2] it was 0.579.

On to `CCCCC1C(=O)N(c2ccccc2)N(c2ccccc2)C1=O` [Phenylbutazone], for which the bioluminescence stood at 2.33 in assay [3], 1.76 in assay [1] and 2.68 in assay [2].

Consider `OCCN1CCN(CCCN2c3ccccc3Sc3ccc(Cl)cc32)CC1` [Perphenazine], for which the bioluminescence in assay [3] worked out at 0.743; in assay [1], 0.615; in assay [2] it was 1.74.

As for `CCCN[C@H]1CCc2nc(N)sc2C1.Cl.Cl.O` [Pramipexole 2HCl Monohydrate], the bioluminescence was 1.35 in assay [3], 0.567 in assay [1] and 0.629 in assay [2].

As to `Cc1cn([C@H]2C[C@H](N=[N+]=[N-])[C@@H](CO)O2)c(=O)[nH]c1=O` [Zidovudine], the bioluminescence in assay [3] stood at 5.37; in assay [1], 1.35; in assay [2], 3.76.

As for `FC(F)(F)C(Cl)Br` (stereo not drawn) [Anestan], the values for the bioluminescence in assay [3], in assay [1] and in assay [2] were 1.01, 0.664 and 1.3, respectively.

For the compound `C[C@H]1C[C@@H]2[C@H]([C@@H](O)C[C@@]3(C)[C@H]2CC[C@]3(O)C(=O)CO)[C@@]2(C)C=CC(=O)C=C12` [Methylprednisolone], the bioluminescence in assay [3] came to 1.3; in assay [1], 0.882; in assay [2] it was 1.17.

Turning to `CCc1cccc2c3c([nH]c12)C(CC)(CC(=O)O)OCC3` (stereo not drawn) [Etodolac], the figures for the bioluminescence in assay [3], in assay [1] and in assay [2] were 1, 0.917 and 1.19, respectively.

Turning to `Cc1cccc(C)c1OCC(=O)N[C@@H](Cc1ccccc1)[C@@H](O)C[C@H](Cc1ccccc1)NC(=O)[C@H](C(C)C)N1CCCNC1=O` [Lopinavir], the bioluminescence in assay [1] came to 0.969; in assay [2], 0.66.

With `CN1CCN(CCCN2c3ccccc3Sc3ccc(C(F)(F)F)cc32)CC1.Cl.Cl` [Trifluoperazine dihydrochloride], the bioluminescence in assay [3] amounted to 0.771; in assay [1], 1.31; in assay [2], 1.23.

`C[C@@H]1O[C@@H]1P(=O)(O)O.NC(CO)(CO)CO` [Fosfomycin Tromethamine]: the figures for the bioluminescence in assay [3], in assay [1] and in assay [2] were 0.757, 1.69 and 0.813, respectively.

In the case of `COCCCC/C(=N\OCCN)c1ccc(C(F)(F)F)cc1.O=C(O)/C=C\C(=O)O` [Fluvoxamine maleate], the results for the bioluminescence in assay [3], in assay [1] and in assay [2] were 1.22, 0.792 and 1.47, respectively.

`Cl.O=C1CN2Cc3c(ccc(Cl)c3Cl)NC2=N1` [Anagrelide hydrochloride]: the bioluminescence is 1.02 in assay [3], 0.834 in assay [1] and 1 in assay [2].

Take `CN(C)CCc1c[nH]c2ccc(CS(=O)(=O)N3CCCC3)cc12.O=C(O)CC(O)C(=O)O` [Almotriptan Malate]: the bioluminescence came to 1.74 in assay [3], 0.868 in assay [1] and 0.959 in assay [2].

The values are drawn from the supplement of paper PMC10811239.
